From PubChem BioAssay
Tb PYK inh – T. brucei pyruvate kinase inhibition; Q57TT1; TbPYK enzyme, Kinase-Glo Plus ATP luminescence, 45 min; Potency, µM (titrated, usually from 76.8 µM), inactives show top-dose activity, negative = inhibition, usual class: inhibitors; actives 0.12% (n = 410,000); note: potency is the fitted concentration of half-maximal effect; % is set by controls: 0 for no effect and ±100 for the full control effect; nearly all actives have a fitted effect of over 50% in size
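In this concentration-response screen, enzyme-free wells defined baseline while DMSO plates tracked drift. Each reaction combined TbPYK, substrate, compound and 130 uM ADP for 45 min at room temperature. Kinase-Glo Plus luminescence gave the signal.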
FBPA Giardia inh – inhibitors of Giardia lamblia fructose-1,6-bisphosphate aldolase. A8B2U2. purified Giardia FBPA. Potency, µM (doses to about 59.6 µM), for inactives: at the highest dose activity, negative = inhibition, usual class: inhibitors. actives 0.71% (n = 290,000); note: potency is the fitted concentration of half-maximal effect; % is set by controls: 0 for no effect and ±100 for the full control effect; nearly all actives have a fitted effect of over 55% in size
Target sequence (A8B2U2 whole entry, looked up): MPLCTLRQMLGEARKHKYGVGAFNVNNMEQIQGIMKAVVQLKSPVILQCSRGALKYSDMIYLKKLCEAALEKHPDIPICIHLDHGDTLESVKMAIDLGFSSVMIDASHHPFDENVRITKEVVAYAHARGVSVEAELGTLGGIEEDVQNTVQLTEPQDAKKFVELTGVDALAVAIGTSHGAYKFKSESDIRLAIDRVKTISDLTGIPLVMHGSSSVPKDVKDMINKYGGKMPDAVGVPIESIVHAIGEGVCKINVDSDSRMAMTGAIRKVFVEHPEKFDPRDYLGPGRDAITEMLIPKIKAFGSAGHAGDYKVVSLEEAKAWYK
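40 nM FBPA preincubated 10 min at RT with compound (up to 57.5 uM final), then substrate plus GAPDH/TPI/NAD/arsenate coupling and diaphorase/resazurin added. Fluorescence read after 20 min at RT, 525/598 nm.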
Shiga inhibitor – inhibitors of Shiga toxin in Vero cells; Vero cells, Shiga toxin protein synthesis inhibition reporter; inhibition, % at 38.7 µM; actives 9.2% (n = 290,000); AID 2315; in the data active = inhibition mostly above about 28%, no sharp cut-off; inactive = mostly below about 43%; note: 0% is about no effect
Sm TGR block – blocks Schistosoma mansoni thioredoxin glutathione reductase; Potency, µM (highest dose often 114 µM), for the others: top-dose activity change, negative = inhibition, most hits filed as inhibitors; purified TGR, DTNB reduction, TNB absorbance 405 nm; AID 485364; actives 3% (n = 360,000); note: potency is the fitted concentration of half-maximal effect; % is set by controls: 0 for no effect and ±100 for the full control effect; nearly all actives have a fitted effect of over 60% in size
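Kinetic colorimetric format: TGR-catalysed, NADPH-driven DTNB reduction monitored via TNB absorbance. Enzyme dispensed at 20 nM; compound exposure 15 min at room temperature before reaction start.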
LmPK inhibitor – blocks Leishmania mexicana pyruvate kinase activity; actives 0.37% (n = 290,000); Potency, µM (highest dose often 57.5 µM), for the others: at the highest dose activity change, negative = inhibition, usual class: inhibitors; AID 1721; purified LmPK, Kinase-Glo ATP luminescence, 1 h; Q27686; note: potency is the fitted concentration of half-maximal effect; % is set by controls: 0 for no effect and ±100 for the full control effect
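qHTS format; LmPK 0.1 nM; substrates PEP 0.5 mM and ADP 0.1 mM. One-hour room-temperature incubation, then coupled luciferase luminescence; 0.5 nM enzyme wells mark activation.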
Cycloheximide cs – counter-screen for Shiga toxin inhibitors: cycloheximide protein synthesis inhibition; cell reporter, cycloheximide protein synthesis inhibition counterscreen; max response, %; actives 12% (n = 300,000); in the data active = max response mostly above about 13%, no sharp cut-off; inactive = mostly below about 14%; note: read at 38.3 µM for the half of the compounds with a filed dose; 0% is about no effect
The depositor's hits bear a star; u = inconclusive; x = no result shown; [ ] = remark or other dose. Only a selection was taken, and hits are over-represented in it overall. Unless noted, calls come from the whole dose curve; as a rule, active = well fitted curve in the direction sought with a large enough effect; inconclusive = small, poorly fitted or top-dose-only effect, or another doubt; inactive = no such curve, though single readings can be large; an effect the other way counts as inactive or inconclusive.

SMILES	Tb PYK inh	FBPA Giardia inh	Shiga inhibitor	Sm TGR block	LmPK inhibitor	Cycloheximide cs
O=[N+]([O-])c1ccc(CSc2ncnc3c2ncn3[C@@H]2O[C@H](CO)[C@H](O)[C@H]2O)cc1	x	-6%	x	x	x	x
CC(C(=O)N1CCCCC1)n1sc2ccccc2c1=O (configuration not stated)	-10%	7%	67*	-2%	1%	31*
N=c1ccn(CC(=O)c2ccc(-c3ccccc3)cc2)cc1	4%	5%	-5	-4%	-6%	-1
CC(C)(C)NC(=O)/C(=C\c1ccco1)NC(=O)c1cccs1	-6%	11%	-8	-9%	-4%	-1
O=C(Nc1cccc(Cl)c1)Nc1cccc(Cl)c1	-2%	-7%	68*	-8%	4%	20*
O=C(CSc1nnc(SCc2ccccc2)s1)N/N=C/C=C\c1ccco1	-14%	-28%	-9	32µM*	2%	-3
COc1ccc(C2OC(=O)CC2C(=O)NCc2ccc(F)cc2)cc1OC (configuration not stated)	-7%	11%	17	12%	1%[11.5 µM]	7
Cc1ccc(NC(=O)c2sc(-n3nc(C)c(Cc4ccc5c(c4)OCO5)c3C)nc2C)cc1C	0%	x	x	0%	x	x
O=C(CSc1ccccc1)Nc1ccc2c(c1)OCO2	-1%	17%	65*	-15%	3%	47*
O=C(Oc1ccc2ccccc2c1Cl)N1CCCCCC1	0%	8%	71*	-9%	-10%	66*
COc1ccccc1Nc1nc(N)nc(CSc2nccn2C)n1	3%	-4%	45*	38%	-1%	6
CSc1ccc(C(=O)NC2CCSc3ccccc32)cc1 (configuration not stated)	2%	3%	38	-7%	-1%	11*
CCOC(=O)c1cccc(NC(=O)c2cc3ccccn3n2)c1	-1%	x	x	14%	x	x
COc1ccc(C(=O)O/N=C(/c2ccccc2)c2ccncc2)cc1	-2%	-3%	61*	3%	-5%	42*
CC(=O)Nc1ccc(S(=O)(=O)c2cc(O)ccc2O)cc1	-15%	-15%	-2	6.3µM*	-5%	1
Cc1nn(-c2cccc(Cl)c2)nc1C(=O)O	6%	-4%	21	-4%	2%	9
CCCCNc1nc(Oc2ccc(=O)n(-c3ccccc3)n2)nc(N(C)C)n1	0%	x	x	-2%	x	x
Cc1nc2ccccc2c(N)c1C(=O)/C=C/c1ccccc1	0%	1%	-10	0%	0%	-3
Cc1cc(=O)[nH]c(SCc2nc3ccccc3s2)n1	0%	11%	14	-1%	1%	16*
COc1ccc2[nH]c3c(NCCCOC(C)C)ncnc3c2c1	u	12%	59	-2%	u	44*
Cc1ccc(-n2cnc3cc(NCc4cccs4)ccc32)cc1	-13%	-21%	100*	2%	6%	53*
Cc1ccc(-c2nnc(-c3ccc4ccccc4c3)o2)cc1	1%	x	x	x	x	x
CCN1CCN(Cc2oc(CO)cc(=O)c2O)CC1	2%	-3%	-20	-2%	-3%	-9
COc1ccc(-n2ncc(C(=O)NCc3ccccc3)c2C2CCN(C(=O)OC(C)(C)C)CC2)cc1	-3%[15.4 µM]	x	x	-3%	x	x
Cc1oc2c(C)c3oc(=O)c(CCC(=O)N4CCCCC4)c(C)c3cc2c1C	-3%	x	x	-6%	x	x
C#CCOCCOCCOCCNc1nc(N2CCN(C(=O)CCCCCCCCCCNC(=O)[C@H](CCC(=O)O)n3cc(CCCCCN)nn3)CC2)nc(N2CCN(C(=O)CCCCCCCCCCNC(=O)[C@@H]([C@H](C)O)n3cc(C)nn3)CC2)n1	-8%	x	x	-31%	x	x
COc1ccc(/C=N/N=C(\N)c2nonc2N)cc1OC	-5%	-2%	108*	9%	-2%	31*
Cc1ccc(CN(C)C(=O)c2ccccc2NC(=O)c2ccccc2)o1	1%	x	x	40µM*	x	x
Cc1cccc(/C=N/n2c(C)nc3ccccc3c2=O)c1	-7%	6%	100*	10%	-1%	22*
